Measured values published in PubChem BioAssay AID449768 (Vanderbilt High Throughput Screening Facility, 2010).
Hit rate of the full screen: of about 110,000 compounds, about 1,400 (1.3%) were called active.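 How the source made its calls: active means Z score or B-score, a plate-position-corrected score, falls beyond the plate's 99.7% confidence bounds, in either direction; inactive means both scores lie inside the 99.7% bounds.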 Shown is part of a subset that was picked to be rich in actives.

molecular target: Sodium-dependent dopamine transporter (Homo sapiens) (UniProt Q01959); test: modulators of human DAT uptake with cocaine – cell-based, LLC-PK1 hDAT, [14C]-dopamine uptake, MLSMR, cocaine antagonist project, primary screen (AID 449768); settings: LLC-PK1 hDAT cells, [14C]-dopamine uptake with cocaine IC80; at 10 µM; actives deviate in either direction;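 further: scored against the spread of the other compound wells on the same plate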
Sequence (Q01959 whole entry, looked up): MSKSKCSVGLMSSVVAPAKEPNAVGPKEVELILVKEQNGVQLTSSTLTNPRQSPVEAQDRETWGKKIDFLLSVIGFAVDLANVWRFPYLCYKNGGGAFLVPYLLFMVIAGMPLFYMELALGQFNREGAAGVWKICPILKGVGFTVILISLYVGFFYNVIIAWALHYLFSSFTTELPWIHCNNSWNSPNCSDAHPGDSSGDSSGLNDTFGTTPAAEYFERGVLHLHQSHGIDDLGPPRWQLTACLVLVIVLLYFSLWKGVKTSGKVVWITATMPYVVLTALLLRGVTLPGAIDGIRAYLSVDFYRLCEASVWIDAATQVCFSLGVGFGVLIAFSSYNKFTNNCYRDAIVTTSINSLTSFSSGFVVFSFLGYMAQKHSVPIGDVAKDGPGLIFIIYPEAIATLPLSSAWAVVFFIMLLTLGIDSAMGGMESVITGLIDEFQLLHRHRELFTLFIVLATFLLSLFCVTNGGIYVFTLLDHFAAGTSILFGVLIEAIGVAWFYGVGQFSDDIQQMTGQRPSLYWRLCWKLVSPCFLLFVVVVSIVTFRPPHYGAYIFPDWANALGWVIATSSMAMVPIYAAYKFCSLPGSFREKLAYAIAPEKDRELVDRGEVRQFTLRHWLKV

B-score, inactive:
C#CCOCCOCCOCCNc1nc(N2CCN(C(=O)[C@H](CCC(=O)O)n3cc(C(N)CO)nn3)CC2)nc(N2CCN(C(=O)[C@H](CCCCN)n3cc(C(N)[C@H](C)CC)nn3)CC2)n1 (stereo partly specified) -0.0414
COC(=O)C1=C(N)Oc2cc(C)oc(=O)c2C1c1cccnc1 (stereo unspecified) 0.0204
Cc1nnc(NC(=O)Nc2ccc(Cl)c(Cl)c2)s1 -0.308
CCCCN1C(N)=NC[C@@H]1CC1CCCCC1 -1.39
CC1=C(N2CCN(c3ncccn3)CC2)CCC1=O 0.343
CNC(=O)c1[nH]cnc1C(=O)N[C@@H](CC(C)C)C(=O)OC(C)(C)C 0.0376
c1ccc(-n2ncc3c(N4CCCC4)ncnc32)cc1 0.432
CCCCN1C(N)=NC[C@@H]1Cc1ccccc1 -0.466
C#CCOCCOCCOCCNc1nc(N2CCN(C(=O)[C@H](C(C)C)n3cc(CCO)nn3)CC2)nc(N2CCN(C(=O)[C@H](C(C)C)n3cc(CCO)nn3)CC2)n1 -0.703
Cn1cc(CCC(=O)NCc2ccc3c(c2)OCO3)c2ccccc21 0.0949
COc1ccc(CNC(=O)C2(CC3CC(c4ccccc4)=NO3)CCN(C(=O)c3cccc(O)c3)CC2)cc1 (stereo unspecified) 0.0185
COc1ccc(N2CCN(C(=O)CCc3nc(-c4ccc(C)cc4)no3)CC2)cc1 0.227
CCCC[C@@H]1CN=C(N)N1CCc1cccc(F)c1 -0.00752
COc1ccc(OCCCC(=O)Nc2nnc(C3CCCO3)s2)cc1 (stereo unspecified) -0.0765
COP1(=O)C[C@@H](O)[C@@H](O)[C@@H](COCc2ccccc2)O1 (stereo partly specified) -0.427
CN1CCN(C(CNS(=O)(=O)c2cccs2)c2cccnc2)CC1 (stereo unspecified) -0.00301
C[C@@H](C(=O)N1CCNCC1)n1cc(CCC(=O)O)nn1 -0.0383
N#CCc1c(C#N)c(N)nc(N2CCCC2)c1C#N -0.528
Cc1cc(C)n(-c2ccc(Cl)c(C(=O)O)n2)n1 -1.42
COC(=O)C1=C(C)Nc2ncnn2C1c1cccnc1 (stereo unspecified) 0.0386
COc1ccc(C#Cc2c(-c3ccc(OC)cc3)oc3ccc(-c4ccc5c(c4)OCO5)cc23)cc1 0.0246
Cc1nc(SCC(=O)N2CCc3ccccc3C2)c2c(C)c(C)sc2n1 2.48
COc1ccc(NC(=O)c2ccc(OC)cc2)cc1 -1.02
NC(=O)CC[C@@H]1NC(=O)[C@@H]2CCCN2C(=O)c2cc([N+](=O)[O-])cc(F)c2NCCC[C@@H](C(N)=O)NC1=O -0.0519
COC(C[C@@H]1O[C@@H]1C(=O)[C@@H](C)OCc1ccccc1)OC -1.68
C/C=C(\C)C(=O)NCCN1C2=NC[C@H](Cc3ccc(O)cc3)N2C[C@@H]1Cc1ccc(OC)cc1 1.04
CS(=O)(=O)c1ccc2nc(NC(=O)C3CCCCC3)sc2c1 2.38
C[C@H]1CC[C@]2(O[C@@H](CCO)C[C@@H](O)[C@@H]2O)O1 0.279
COc1ccc(C2/C=C\CN(CC(C)C)CC(=O)N2Cc2ccc(F)cc2)cc1 (stereo unspecified) -0.0164
CC(C)(C)CN1C(=O)C(=O)NC[C@H]1Cc1cccc2ccccc12 1.91
CC(=O)Nc1cc(C(=O)O)ccc1S(=O)(=O)c1ccc(Cl)cc1 -0.803
COc1ccc(C2/C=C\CN(S(=O)(=O)c3cccs3)CC(=O)N2Cc2ccc(F)cc2)cc1 (stereo unspecified) 0.769
Cc1ccc(OCC(=O)Nc2ccc(-c3nnc(-c4ccco4)o3)cc2)cc1 -0.0188
Cc1ccc(NC(=O)CN2CCc3ccccc3C2)cc1 -0.0113
CCCc1nc2ccccc2c(C(=O)OCc2nnc(-c3cc(OC)c(OC)c(OC)c3)o2)c1CC 0.135
COc1cc(C2C(C(=O)c3ccc(C)o3)=C(O)C(=O)N2Cc2cccnc2)ccc1O (stereo unspecified) -0.83

B-score, active:
COc1ccc(N2C(=O)C3CCCN3C2c2cccc(OC)c2)cc1 (stereo unspecified) -2.41
CCOC(=O)c1cc(-c2nnc(-c3cc(OC)c(OC)c(OC)c3)o2)c(C)nc1C 1.41
Oc1c(Cl)cc(Cl)c(Cl)c1Cc1c(O)c(Cl)cc(Cl)c1Cl -5.94
Cc1cc(N2CCN(S(=O)(=O)c3ccc(C)c(C)c3)CC2)c2ccccc2n1 3.23
Cc1c(NC(=O)C(C)OC(=O)c2cc3c4ccccc4n(C)c3s2)c(=O)n(-c2ccccc2)n1C (stereo unspecified) 4.67
CC(=O)Oc1ccccc1C(=O)Nc1ncc([N+](=O)[O-])s1 -5.94
COc1ccccc1C1C2=C(COC2=O)Nc2cc3c(cc21)OCO3 (stereo unspecified) -2.97
Cc1ccccc1NC(=O)c1cc(S(=O)(=O)N2CCOCC2)cs1 -3.41
CCOC(=O)C1=C(C)Nc2sc(C(=O)c3ccc(Br)cc3)c(N)c2C1c1ccc(C(=O)OC)cc1 (stereo unspecified) 2.41
CCSc1nc2c(c(=O)[nH]1)C(c1cccnc1)C(C(=O)OC(C)C)=C(C)N2 (stereo unspecified) 2.12
